Several values for one entry are separate records, joined by “and”; a condition that tells them apart may be missing. Equal entries are not always repeated. Records with an inconclusive call do not appear. The source holds several records for some structures; these can differ, active in one and inactive in another. Activity calls are given as the source filed them. Calls come from the whole dose curve; as a rule, active = well fitted inhibition curve with a large enough effect; inconclusive = small, poorly fitted or top-dose-only effect; inactive = flat fitted curve, though single readings scatter.
How the values were obtained:
[1] = Drug repurposing screens with cells derived from glioblastoma tumor samples (AID 1345199); settings: GBM patient neurospheres viability, ATP luminescence, 48 h; note: nearly all actives have a fitted effect of over 40% in size
Outline: (§1)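 Primary testing used CD133+ neurospheres from four GBM patients, seven concentrations, 48 h exposure and ATP-based viability; confirmation added three slower-growing patient lines.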

[2] = system: astro; experiment: as above; settings: viability, ATP luminescence, 48 h; series mostly up to 45.9 µM
Outline: as §1

[3] = at 20 µM (top of the series), tumour line C
[4] = at 21.2 µM (top of the series), tumour line B
[5] = at 21.2 µM (top of the series), tumour line D
[6] = at 21.3 µM (top of the series), tumour line A
[7] = at 45.9 µM (top of the series), tumour line B
[8] = at 45.9 µM (top of the series), tumour line D
[9] = at 46 µM (top of the series), tumour line A
[10] = at 46.1 µM (top of the series), tumour line C
% is set by controls: 0 for no effect and ±100 for the full control effect; potency is the fitted concentration of half-maximal effect.

CN(C)[C@@H]1C(=O)C(C(N)=O)=C(O)[C@@]2(O)C(=O)C3=C(O)c4c(O)ccc(Cl)c4[C@@](C)(O)[C@H]3C[C@@H]12
inactive: activity, negative = cell killing [1, 3] -1.9% | activity, negative = cell killing [1, 4] -17.1% | activity, negative = cell killing [1, 5] 7.37% | activity, negative = cell killing [1, 6] -17.5% | Potency [2]

CC(=O)OO
inactive: activity, negative = cell killing [1, 7] -7.1% | activity, negative = cell killing [1, 8] -0.699% | activity, negative = cell killing [1, 9] -24.9% | activity, negative = cell killing [1, 10] 3.69% | Potency [2]

ClCC1CO1 (stereo not given)
inactive: activity, negative = cell killing [1, 7] -15% | activity, negative = cell killing [1, 8] -9.19% | activity, negative = cell killing [1, 9] -27.8% | activity, negative = cell killing [1, 10] -16.2% | Potency [2]

CCC(C)(S(=O)(=O)CC)S(=O)(=O)CC
inactive: activity, negative = cell killing [1, 7] -9.18% | activity, negative = cell killing [1, 8] -21.6% | activity, negative = cell killing [1, 9] -5.61% | activity, negative = cell killing [1, 10] -8.4% | Potency [2]

Clc1ccccc1Cl
inactive: activity, negative = cell killing [1, 7] -2.22% | activity, negative = cell killing [1, 8] -8.63% | activity, negative = cell killing [1, 9] -3.16% | activity, negative = cell killing [1, 10] -0.0025% | Potency [2]

CCNCC(O)c1cccc(O)c1 (stereo not given)
inactive: activity, negative = cell killing [1, 3] 5.83% | activity, negative = cell killing [1, 4] -15.1% | activity, negative = cell killing [1, 5] -23% | activity, negative = cell killing [1, 6] -30.1% | Potency [2]

O=[N+]([O-])c1ccccc1
inactive: activity, negative = cell killing [1, 7] -3.33% | activity, negative = cell killing [1, 8] -6.09% | activity, negative = cell killing [1, 9] -9.64% | activity, negative = cell killing [1, 10] -9.59% | Potency [2]

C[C@]12CC[C@H](OS(=O)(=O)O)CC1=CC[C@@H]1[C@@H]2CC[C@]2(C)C(=O)CC[C@@H]12
inactive: activity, negative = cell killing [1, 7] 3.89% | activity, negative = cell killing [1, 8] -2.35% | activity, negative = cell killing [1, 9] -29.4% | activity, negative = cell killing [1, 10] -15.3% | Potency [2]

O=c1ccc2cc(O[C@@H]3O[C@H](CO)[C@@H](O)[C@H](O)[C@H]3O)c(O)cc2o1
inactive: activity, negative = cell killing [1, 3] -2.02% | activity, negative = cell killing [1, 4] -12.8% | activity, negative = cell killing [1, 5] -17.9% | activity, negative = cell killing [1, 6] -15.8% | Potency [2]

CC(N)Cc1ccc(O)cc1 (stereo not given)
inactive: activity, negative = cell killing [1, 7] -3.82% | activity, negative = cell killing [1, 8] -1.1% | activity, negative = cell killing [1, 9] -18.1% | activity, negative = cell killing [1, 10] 5.3% | Potency [2]

CC1(C)S[C@@H]2[C@H](N)C(=O)N2[C@H]1C(=O)O
inactive: activity, negative = cell killing [1, 3] -3.46% | activity, negative = cell killing [1, 4] -7.3% | activity, negative = cell killing [1, 5] -20.2% | activity, negative = cell killing [1, 6] -24.1% | Potency [2]

CCCCCl
inactive: activity, negative = cell killing [1, 7] -5.4% | activity, negative = cell killing [1, 8] -17.7% | activity, negative = cell killing [1, 9] -20.4% | activity, negative = cell killing [1, 10] 7.44% | Potency [2]

CC(C)CCON=O
inactive: activity, negative = cell killing [1, 7] 0.0037% | activity, negative = cell killing [1, 8] -3.58% | activity, negative = cell killing [1, 9] -24.7% | activity, negative = cell killing [1, 10] 2.53% | Potency [2]

CCC1(C)CC(=O)NC(=O)C1
inactive: activity, negative = cell killing [1, 3] -7.73% | activity, negative = cell killing [1, 4] -6.36% | activity, negative = cell killing [1, 5] -5.16% | activity, negative = cell killing [1, 6] -9.96% | Potency [2]

CCOC(=O)/C=C(C)/C=C/C[C@@H](C)CCCC(C)C
inactive: activity, negative = cell killing [1, 7] -7.77% | activity, negative = cell killing [1, 8] 3.89% | activity, negative = cell killing [1, 9] -29.3% | activity, negative = cell killing [1, 10] -6.42% | Potency [2]

CNC(C)C(O)c1ccc(O)cc1 (stereo not given)
inactive: activity, negative = cell killing [1, 7] -14.1% and -15.9% | activity, negative = cell killing [1, 8] 3.04% and 6.23% | activity, negative = cell killing [1, 9] -17.8% and -27.7% | activity, negative = cell killing [1, 10] -5.67% and -20.1% | Potency [2]

CCCCC[C@@H](O)C1C(=O)OC(C)[C@H](O)/C=C/C=C/C=C/C=C/C=C(\C)C(O)C(O)C(O)C[C@H](O)C[C@H](O)C[C@H](O)C[C@H](O)C[C@@H]1O (stereo not given in full)
inactive: activity, negative = cell killing [1, 7] -7.45% and 7.1% | activity, negative = cell killing [1, 8] 14.9% and -7.76% | activity, negative = cell killing [1, 9] -18.3% and -29% | activity, negative = cell killing [1, 10] -15.7% and -7.35% | Potency [2]

Oc1cc(Cl)c(Cl)cc1Cl
inactive: activity, negative = cell killing [1, 7] -12.6% | activity, negative = cell killing [1, 8] -21.4% | activity, negative = cell killing [1, 9] -39.7% | activity, negative = cell killing [1, 10] -1.02% | Potency [2]

ClC1C(Cl)C(Cl)C(Cl)C(Cl)C1Cl (stereo not given)
inactive: activity, negative = cell killing [1, 7] -3.31% | activity, negative = cell killing [1, 8] -6.39% | activity, negative = cell killing [1, 9] -20.5% | activity, negative = cell killing [1, 10] -11% | Potency [2]

CC(C)Nc1ccc(Nc2ccccc2)cc1
inactive: activity, negative = cell killing [1, 10] -13.8%
active: Potency ([1]; tumour line A) 11.2 µM | Potency ([1]; tumour line B) 17.8 µM | Potency ([1]; tumour line D) 20 µM | Potency [2] 22.4 µM

Cn1sc(Cl)cc1=O
inactive: activity, negative = cell killing [1, 7] -15.7% | activity, negative = cell killing [1, 8] -11.3% | activity, negative = cell killing [1, 9] -21.6% | activity, negative = cell killing [1, 10] -21.9% | Potency [2]

CNC(=O)OCC[N+](C)(C)C
inactive: activity, negative = cell killing [1, 7] -5.85% | activity, negative = cell killing [1, 8] -20% | activity, negative = cell killing [1, 9] -22.4% | activity, negative = cell killing [1, 10] -19.7% | Potency [2]

O=C1C[C@@H]2OCC=C3CN4CC[C@]56c7ccccc7N1[C@H]5[C@H]2[C@H]3C[C@H]46 (tested in a mixture with another compound)
inactive: activity, negative = cell killing [1, 7] -8.18% and -6.54% | activity, negative = cell killing [1, 8] -14.5% and -6.5% | activity, negative = cell killing [1, 10] 1.96% and -18.9% | Potency [2]
active: Potency ([1]; tumour line A) 20 µM

— PubChem BioAssay (NCATS)
